Compound activity from PubChem BioAssay.
An excerpt weighted towards active compounds, which were near 7.5% of everything screened.
NPC1 prom act = NPC1 promoter activation. Huh7 NPC1 promoter luciferase reporter, 24 h. Potency, µM (doses to about 9.22 µM), inactives show top-dose activation, usual class: activators. hit rate 2.4% among 320,000; further: % of control where 0% means no effect; nearly all actives have a fitted effect of over 60% in size
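Huh7 reporter cells (NPC1 promoter driving luciferase) are dosed with compound for 24 h at 37 °C, 5% CO2; luciferase detection reagent is then added and luminescence measured after 10 min at ambient temperature.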
ELG1 genotox = inducers of genotoxicity in HEK293T ELG1-luciferase cells | AID 504466 | Potency, µM (titrated, usually from 46 µM), for the others: at the highest dose activity change, positive = activation, hits mostly activators | HEK293T ELG1-luciferase reporter, luminescence, 16 h | hit rate 1.3% among 330,000; further: % of control where 0% means no effect; nearly all actives have a fitted effect of over 60% in size
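Reporter readout depends on ELG1 protein level, which increases with genetic stress. After 16 hr compound exposure at 37 °C, luciferase activity was quantified using ONE-Glo.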
Luc counter = counter-screen: inhibitors of Kinase-Glo firefly luciferase | Kinase-Glo luciferase, ATP luminescence, 8 min | Potency, µM (doses to about 38.3 µM), without a hit: at the top dose activity change, negative = inhibition, usual class: inhibitors | hit rate 0.28% among 200,000 | AID 1379; further: on the % scale 0 is the no-effect control and ±100 the full control effect; nearly all actives have a fitted effect of over 60% in size
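Compounds were added to a substrate mix at pH 7.2 (50 mM imidazole, 10 uM ATP, within the enzyme's linear range), followed by Kinase-Glo detection reagent; luminescence was measured after 8 minutes at ambient temperature.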
SMN2 splice up = SMN2 splice variant enhancement | HEK293 SMN2-luciferase splicing reporter, luminescence, 30-36 h | hit rate 2.8% among 210,000 | Potency, µM (series often up to 46.1 µM), for the others: top-dose activity change, positive = activation, usual class: activators; further: % of control where 0% means no effect; nearly all actives have a fitted effect of over 55% in size
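qHTS luciferase splicing reporter: luminescence rises when SMN2 exon 7 is included in transfected HEK293 cells. Compound exposure lasted 30-36 h at 37C, with 4.5 mM final sodium butyrate as control, followed by a ONE-Glo read.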
Rab9 prom act = Rab9 promoter activation; Huh7 Rab9 promoter-luciferase reporter, luminescence, 24 h; Potency, µM (series often up to 9.22 µM), for inactives: at the highest dose activation, negative = inhibition, hits mostly activators; hit rate 2.8% among 320,000; AID 485297; further: % of control where 0% means no effect; nearly all actives have a fitted effect of over 60% in size
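Cells were plated at 1500 per well in reduced-serum medium with 10% FBS and left 2 h. Compound in DMSO was then added for 24 h at 37 °C. Reporter signal was read by luminescence after 10 min with luciferase detection reagent.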
FLuc counter = firefly luciferase modulation, counter-screen for miR-21 project; P08659; hit rate 6.9% among 360,000; purified FLuc, Km substrates, luminescence inhibition; Potency, µM (top dose mostly 57.5 µM), for the others: at the highest dose activity change, negative = inhibition, usual class: inhibitors;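 further: plate controls were vehicle for no effect and reference inhibitor for full effect; nearly all actives have a fitted effect of over 55% in size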
Target sequence (P08659 whole entry, looked up): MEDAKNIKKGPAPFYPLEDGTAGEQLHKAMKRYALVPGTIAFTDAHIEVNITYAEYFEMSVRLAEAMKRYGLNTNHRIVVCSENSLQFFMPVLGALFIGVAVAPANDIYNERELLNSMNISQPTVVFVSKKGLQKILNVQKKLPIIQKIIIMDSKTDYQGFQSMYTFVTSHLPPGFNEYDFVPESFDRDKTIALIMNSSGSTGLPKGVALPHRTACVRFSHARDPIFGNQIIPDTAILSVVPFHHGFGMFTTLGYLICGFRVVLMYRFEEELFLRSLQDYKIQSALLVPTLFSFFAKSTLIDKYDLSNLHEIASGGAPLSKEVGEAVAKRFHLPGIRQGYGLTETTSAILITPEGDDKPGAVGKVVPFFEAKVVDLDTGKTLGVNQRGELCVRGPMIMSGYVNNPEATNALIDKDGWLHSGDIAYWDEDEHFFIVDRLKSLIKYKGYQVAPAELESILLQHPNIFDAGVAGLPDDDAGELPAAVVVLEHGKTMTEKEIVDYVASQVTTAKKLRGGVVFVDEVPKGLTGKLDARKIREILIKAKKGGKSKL
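Purified P. pyralis luciferase (10nM final) with 10uM D-luciferin and 10uM ATP (Km levels) in 50mM Tris acetate pH 7.5, 10mM Mg acetate, 0.01% Tween-20, 0.05% BSA; qHTS 6-point titration, ~60 µM downward; luminescence read.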
* hit, by the source's call; ? = inconclusive; / = not tested or not shown; [ ] = another dose, or the depositor's remark. The call rests on the fitted dose curve; in most records, active means well fitted curve in the direction sought with a large enough effect; inconclusive means small, poorly fitted or top-dose-only effect, or another doubt; inactive means no such curve, though single readings can be large; an effect the other way counts as inactive or inconclusive. Potency means the concentration at half of the fitted maximal effect.

SMILES	NPC1 prom act	ELG1 genotox	Luc counter	SMN2 splice up	Rab9 prom act	FLuc counter
C=CCn1c(SCc2ccc(C(=O)Nc3ccccc3)cc2)nnc1-c1ccccc1	13%	-7%	-3%	-14%	10%	13µM*
S=C(c1ccc(-c2cccc(Cl)c2)o1)N1CCOCC1	3.2µM*	3.5µM*	-1%	25µM*	3.5µM*	5.4µM*
O=c1[nH]c(=O)n(C2CC(O)C(CO)O2)cc1C(F)(F)F (stereo unspecified)	/	/	-6%	-15%	/	/
CC[C@H]1OC(=O)[C@H](C)[C@@H](O[C@H]2C[C@@](C)(OC)[C@@H](O)[C@H](C)O2)C(C)[C@@H](O[C@@H]2O[C@H](C)C[C@H](N(C)C)[C@@H]2O)[C@](C)(OC)C[C@@H](C)C(=O)[C@H](C)[C@@H](O)[C@]1(C)O (stereo partly specified)	/	/	-6%	-8%	/	/
Cc1ccc(O)c(C(=O)CC(=O)c2ccc(Cl)cc2)c1	15%	?	/	/	?	24µM*
Cn1nccc1C(=O)Nc1ccn(C23CC4CC(CC(C4)C2)C3)n1	7%	?	4%	-56%	-2%	27µM*
COc1cccc(CN2CC(C(=O)NCCc3ccccc3C(F)(F)F)CCC2=O)c1 (stereo unspecified)	0%	1%	/	/	-1%	1%
Cc1nc(NC(=O)CCc2ccccc2)sc1C	27%	?	/	/	26%	17µM*
Cc1ccc2nc(-c3ccccc3)cc(C(=O)NCC3CCCO3)c2c1 (stereo unspecified)	-1%	-8%	/	/	1%	5.4µM*
COc1ccc(/C=N/NC(=O)CNC(=O)c2cccs2)cc1	-5%	14%	1%	11%	18%	15µM*
COc1cc(CN2CCN(c3ncccn3)CC2)cc(OC)c1	-7%	-2%	/	/	-1%	0%
CCC(=O)Oc1ccc(C(=O)Nc2cccc(C(=O)NCC(C)C)c2)cc1	-4%	-1%	3%	/	-9%	13µM*
Clc1ncccc1-c1nc2ccccc2s1	26%	?	-8%	/	-2%	15µM*
CN(CC(=O)Nc1cccc(F)c1)C(=O)CCNC(=O)c1ccc(Br)cc1	8%	14%	/	/	25%	?
COc1ccc(O)c(CN2CCCC(N3CCc4ccccc4C3)C2)c1 (stereo unspecified)	-1%	-6%	/	/	-1%	-1%
CCN(CC)CC(C)CNC(=O)C1(O)c2ccccc2NC(=O)N1c1ccc(Cl)c(Cl)c1 (stereo unspecified)	1%	-2%	/	/	-5%	4%
Cc1ccc(C(=O)NCc2ccc3c(c2)CCO3)cc1C	27%	16%	/	/	?	?
COC(=O)c1ccc(N2OC3(C)C=CC2CC3)cc1 (stereo unspecified)	30%	?	-3%	?	?	21µM*
Cc1c(Cc2ccccc2)sc(NC(=O)c2ccco2)c1C(N)=O	4%	8%	-1%	-15%	-4%	7.6µM*
O=C(CCn1c(=O)c2ccccc2n(Cc2cccc(F)c2)c1=O)NCc1ccc2c(c1)OCO2	/	/	/	-1%	/	0%
Nc1ccccc1Nc1cc(-c2ccccc2)[nH]n1	-28%	8%	-6%	?	-16%	11µM*
Cn1ncc2c(Nc3ccc(Cl)cc3)ncnc21	-4%	11%	/	/	-1%	?
CCOc1ccc(N(CC(=O)Nc2ccc(OC)cc2OC)S(=O)(=O)c2c(C)[nH]c(=O)[nH]c2=O)cc1	-3%	-1%	/	/	1%	-2%
CCn1nnc(NC(=O)c2cc3ccccc3o2)n1	?	15µM*	1%	32µM*	?	15µM*
N/C(=N\OC(=O)c1ccc(Cl)cc1Cl)c1ccccc1	4.5µM*	?	11µM*	?	0.5µM*	0.17µM*
CC(C(=O)Nc1ccc(C(N)=O)cc1)N1C(=O)c2ccccc2S1(=O)=O (stereo unspecified)	6%	1%	/	/	-11%	0%
Cc1cc(NC(=O)c2c(Cl)cccc2Cl)no1	-2%	1%	0%	2%	3%	-15%
CCCCOc1cccc(C(=O)Nc2cc(NC(=O)c3ccco3)ccc2OC)c1	/	/	/	-21%	/	?
